We go through 46 compounds from PubChem BioAssay AID1347416 (National Center for Advancing Translational Sciences (NCATS), 2020).

The whole screen tested about 4,100 compounds, of which about 1,600 (39%) were called active. Not shown: some 25% with an inconclusive outcome. Calls follow the shape of the dose curve; as a rule, active = well fitted inhibition curve with a large enough effect; inconclusive = small, poorly fitted or top-dose-only effect; inactive = no such curve, though single readings can be large or run the other way. Some of the results follow.
% is scaled to controls: 0 for no effect and ±100 for the full control effect; potency is read from the fitted curve at half-maximal effect.

This assay can be described thus: qHTS Validation assay for Inhibitors of Plasmodium falciparum Dd2 growth in vitro. Also: nearly all actives have a fitted effect of over 70% in size. The following applies: P. falciparum Dd2 in RBCs, SYBR Green growth, 72 h; series mostly up to 28.7 µM; activity change, negative = inhibition: at the top concentration. From the text:
Malaria, a parasitic disease spread to humans through the bite of a Plasmodium infected Anopheles mosquito, continues to be a global health burden affecting millions of people, with an estimated 228 million cases and 405,000 deaths in 2018. Concerns about safety and limitations of current antimalarial treatments strongly emphasize the need to develop new therapeutic options. The scarce number of chemotypes and validated drug targets with efficacy against the liver stage, have hindered development of new antimalarials. To address this, a chemoprophylactic drug discovery effort was conducted through a combined phenotypic high-throughput asexual blood stage and liver stage screen, providing a robust foundation to identify liver-stage active lead chemotypes. Compounds were initially screened against Plasmodium falciparum Dd2 strain parasites using a in vitro SYBRGreen-1 based 72 hr proliferation assay to identify novel chemotypes to advance to liver stage assays. NIH/NCATS Early Translation Branch Assay Submitter (PI): Anton Simeonov Ph.D.
[…] Assay Protocol: PROTOCOL TABLE (as described by Inglese et al., 2007) SEQUENCE No. (e.g., 1, 2, 3, etc.); PARAMETER (e.g., Cells, Incubation, Reagent, etc.); VALUE; DESCRIPTION SEQUENCE, Parameter, Description 1; Reagent; 3 uL complete malaria growth medium, 1536 TC treated Black clear bottom plate 2; Controls; 23 nL positive control artesunate (300 nM final) to column 1; Neutral control DMSO to columns 2-4 3; Compound; 23 nL of compounds in dose response concentration (29 uM to 0.5 nM final) 4; Reagent; 5 uL malaria infected red blood cells (2.5% hematocrit final, 0.3% parasitemia 5; Time; 72 hours at 37C (5% O2, 5% CO2, 90% N2; 95% Rh) 6; Reagent; 2 uL lysis buffer/SYBRGreen-1, 25 sec shake immediately following dispense 7; Time; ~16 hours at 37C (5% O2, 5% CO2, 90% N2; 95% Rh) 8; Detector; EnVision (PerkinElmer) bottom read at 485/14nm excitation and 535/25 nm emission NOTES (numbers refer to sequence above): 1; Complete Malaria Growth Media: 1X RPMI-1640 w/L-glutamine, 5.5g/L Albumax II, 367 uM Hypoxanthine, 25 mM HEPES, 0.25% Sodium Bicarbonate, 35 uM Gentamicin sulfate 2; Controls were added using the Kalypsis Pintool (Wako USA) equipped with 1536 pinhead 3; Compounds were added in a 7-point, titration with a high final concentration of 29 uM by Pintool from seven inter-plate titrations of library plates and two DMSO control plates at the beginning and end (see Yasgar et al., 2008). 4; Red blood cells infected with Plasmodium falciparum Dd2 parasites were used. 6; Lysis buffer: 20 mM Tris-HCl, 10 mM EDTA, 0.16% Saponin, 1.6% Triton-X, 10X SYBR Green. REFERENCE: Inglese J, Shamu CE, Guy RK. 2007. Reporting data from high-throughput screening of small-molecule libraries. Nat Chem Biol. doi:10.1038/nchembio0807-438 Yasgar A, Shinn P, Jadhav A, Auld D, Michael S, Zheng W, Austin CP, Inglese J, Simeonov A. 2008. Compound Management for Quantitative High-Throughput Screening. J Lab Autom 13:79-89. doi:10.1016/j.jala.2007.12.004
On the technique in general: Quantitative high-throughput screening tests each substance at several concentrations.
As for `CC(C)c1ccc(OCC(=O)NC2CCCC2)cc1`, the “activity change, negative = inhibition” value is -28.4% (inactive).
On to `CCc1noc(-c2cccn3c(CNC(=O)COc4ccc(F)cc4)nnc23)n1`, for which the “activity change, negative = inhibition” value is 38.7% (inactive).
Same read-out and setting: to `CC1(C)C[C@H](NCc2ccc(CO)o2)[C@@]2(CCC(=O)NCCN3CCOCC3)CC[C@](C)(O)C[C@@H]12` belongs 4.43% (inactive).
Consider `CC1(c2ccccc2)CC(c2ccccc2)=Nc2nonc2N1` (stereo unspecified), for which the Potency was 5.31 µM (active).
Still for that read-out and setting: to `COc1cc(/C=C(\C#N)c2nc3ccccc3[nH]2)cc(Cl)c1OCc1ccccc1Cl` belongs 5.31 µM (active).
Regarding `O=C(Nc1cnc2ccccc2c1)c1cccc(-n2cnnn2)c1`, the Potency is 2.66 µM (active).
For `O=[N+]([O-])c1ccc(N2CCN(C(=S)NC3CCCCC3)CC2)cc1`, the Potency was 1.88 µM (active).
Same read-out and setting: to `COc1ccccc1Nc1cnc2ccc(-c3ccc(OC)c(OC)c3)nn12` belongs 1.53 µM (active); to `CC(C)c1nc2c(c(-c3ccc(O)cc3)n1)CCN(CC1CCCCC1)CC2`, 4.73 µM (active).
Regarding `Cc1ccccc1C(=O)NC(CC(C)C)C(=O)OCC(=O)c1c(N)n(C)c(=O)n(C)c1=O` (stereo unspecified), the Potency was 2.66 µM (active).
Same read-out and setting: the figure for `COc1cc(NC(=O)CSc2nc(-c3ccc(C(C)C)cc3)no2)cc(OC)c1` is 0.842 µM (active).
On the same count and under the same terms, to `Cc1ccccc1OCC(O)CN(Cc1ccccc1O)C1CCCCC1` (stereo unspecified) belongs 0.119 µM (active).
The same measure, in the same setting: to `COc1cc(O)c(C(CCN2CCCCC2)c2ccc(N(C)C)cc2)c(OC)c1` (stereo unspecified) belongs 2.66 µM (active); to `COc1cc(O)c(C(CCN2CCCCC2)c2cc(OC)c(OC)c(OC)c2)c(OC)c1` (stereo unspecified), 2.66 µM (active); to `COc1cccc(NC(=O)CN(C)C(=O)c2oc3c(ccc4ccccc43)c2C)c1`, 0.75 µM (active).
As for `CN(C)c1cc(N2CCCC(NC(=O)NCc3ccccc3)C2)ncn1` (stereo unspecified), the “activity change, negative = inhibition” value is -4.58% (inactive).
As to `COc1ccccc1C(=O)N1CC(CNC(=O)C2CC2)C2(C1)CN(c1ccccc1)C2` (stereo unspecified), the “activity change, negative = inhibition” value was 8.56% [at 43.1 µM] (inactive).
The same measure, in the same setting: the figure for `Cc1ccc(NC(=O)C2CCN(S(=O)(=O)c3ccc4[nH]c(=O)ccc4c3)CC2)cc1C` is 30.7% (inactive).
As to `COc1ccc(CNCC(O)(c2ccc(Cl)cc2)c2ccc(Cl)cc2)cc1`, the Potency is 1.5 µM (active).
As to `CC(C)(Oc1nn(Cc2cccc(Cl)c2)c2ccccc12)C(=O)NCCN1CCOCC1`, the Potency is 5.31 µM (active).
For `COc1ccc(-c2ccc3ncc(Nc4cccc(C(F)(F)F)c4)n3n2)cn1`, the Potency was 12.2 µM (active).
With `Cc1ccc(CN(C)C(=O)c2cc(COc3ccc(F)cc3Cl)on2)o1`, the “activity change, negative = inhibition” value is 20.9% (inactive).
Take `Cc1ccc(C)c(NC(=O)CN(C)C(=O)c2ccc(-c3ccc(Cl)cc3)o2)c1`: the Potency is 4.73 µM (active).
Regarding `Cc1cc(Nc2ccc(C)c(C)c2)n2nc(C)nc2n1`, the Potency was 4.73 µM (active).
As for `O=C(NC1=C(Nc2ccc(Cl)cc2)C(=O)c2ccccc2C1=O)c1ccccc1`, the Potency is 0.473 µM (active).
Still for that read-out and setting: to `CCCNC(=O)c1ccc(N2CCC3(CC2)CC(c2cccc(Br)c2)=NO3)c(NC(=O)c2ccco2)c1` belongs 2.99 µM (active).
As to `COc1cnc(-c2ccccn2)nc1Sc1c(Cl)cccc1Cl`, the Potency is 2.99 µM (active).
The same measure, in the same setting: the figure for `CCCCCCSc1ccc([C@H]2N[C@@](Cc3ccccc3)(C(=O)OC)[C@H]3C(=O)N(CC)C(=O)[C@@H]23)cc1` is 3.35 µM (active); for `CCN(C(=O)CSc1nc(-c2ccc(C(C)C)cc2)no1)c1ccccc1` it is 0.944 µM (active); for `Cc1ccc(C)c(NC2=C(c3ccc(C(F)(F)F)cc3)C(=O)c3ccccc32)c1` it is 4.73 µM (active).
For `OC(C[n+]1ccccc1)c1ccccc1` (stereo unspecified), the “activity change, negative = inhibition” value was 21.8% (inactive).
Same read-out and setting: to `Cn1c(CN2CCCCC2)nnc1C1CCCN(C(=O)c2cocn2)C1` (stereo unspecified) belongs 0% (inactive).
For the compound `Cc1cn2nc(C(=O)Nc3ccc4c(c3)OCCO4)cc2c(N2CCCC2)n1`, the “activity change, negative = inhibition” value was 0% (inactive).
For `Cc1ccccc1-c1cc(C(=O)N2CCC3(CC2)CC(O)CCO3)[nH]n1` (stereo unspecified), the “activity change, negative = inhibition” value was 14.5% (inactive).
For `Cc1ccc(-c2cc(C(F)F)n3ncc(C(=O)N4CCCCC4c4cccnc4)c3n2)cc1` (stereo unspecified), the Potency was 2.37 µM (active).
Regarding `COc1cc(/C=C(\C#N)c2nc3ccccc3[nH]2)ccc1OCc1ccc(F)cc1`, the Potency is 5.31 µM (active).
As to `Cc1nc(-c2c3n(c(=O)n(Cc4ccc(OC(F)(F)F)cc4)c2=O)CCCCC3)no1`, the “activity change, negative = inhibition” value is -10.2% (inactive).
On the same count and under the same terms, the figure for `CC(C)CNC(=O)c1ccc2c(c1)NC(C)(CNc1ccccc1)CO2` (stereo unspecified) is 12.1% [at 43.1 µM] (inactive).
For `COc1ccc(OC)c(NC(=O)c2ccc3c(c2)N(S(=O)(=O)c2ccccc2)CC3)c1`, the “activity change, negative = inhibition” value was -26.8% (inactive).
Still for that read-out and setting: to `CC1(CNc2ccccc2)COc2ccc(C(=O)NCCc3ccccc3)cc2N1` (stereo unspecified) belongs -37.5% [at 43.1 µM] (inactive).
Turning to `COc1ccc(CCNC(=O)CCc2cn(Cc3ccc(F)cc3)c3ccccc23)cc1OC`, the “activity change, negative = inhibition” value is -6.47% (inactive).
Consider `CCOc1ccc(C(=O)NCc2nc3cccnc3n2Cc2cccc(OC)c2)cc1`, for which the “activity change, negative = inhibition” value was 20.1% (inactive).
For `CCN(c1ccccc1)S(=O)(=O)c1c(-c2ccc(C)cc2)csc1C(=O)OC`, the “activity change, negative = inhibition” value is -3.17% (inactive).
Turning to `O=C(Nc1ccc(F)cc1)Nc1nnc(SCC(=O)N2CCCCC2)s1`, the “activity change, negative = inhibition” value was -27.1% (inactive).
Turning to `Cc1ccc(CN2COc3ccc4c(-c5ccccc5)cc(=O)oc4c3C2)cc1`, the Potency was 0.842 µM (active).
The same measure, in the same setting: to `CC1=C[C@@H](CNCCN(C)C)[C@H](C(C)C)C[C@H]1Cc1nnc(C(C)(C)C)o1` belongs 15.3 µM (active).
